# Measured values: the supplement of paper PMC9492666
# Counter-ions that a name gives are not always drawn.
# Assays:
# HCC1937 = experiment: relative cell viability, compound + RSL3, vs DMSO (fraction of DMSO control); higher = less growth inhibition; details: 72 h
# MDA-MB-231 = experiment: as above; details: 72 h
# 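Note: breast cancer cell viability read out with the CCK-8 kit after co-treatment of each compound with the ferroptosis inducer RSL3.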
SMILES,relative cell viability (HCC1937),relative cell viability (MDA-MB-231)
CCCCCC=CC(=O)CCc1ccc(O)c(OC)c1 [6-Shogaol] + COC(=O)c1ccc([C@H]2c3[nH]c4ccccc4c3C[C@H](C(=O)OC)N2C(=O)CCl)cc1 [RSL3],0.608,0.64
O=c1c(-c2ccc(O)cc2)coc2cc(O)ccc12 [Daidzein] + COC(=O)c1ccc([C@H]2c3[nH]c4ccccc4c3C[C@H](C(=O)OC)N2C(=O)CCl)cc1 [RSL3],0.865,0.608
CC(C)OC(=O)C(C)(C)Oc1ccc(C(=O)c2ccc(Cl)cc2)cc1 [Fenofibrate] + COC(=O)c1ccc([C@H]2c3[nH]c4ccccc4c3C[C@H](C(=O)OC)N2C(=O)CCl)cc1 [RSL3],0.681,0.606
Oc1ccc(/C=C/c2cc(O)cc(O)c2)cc1 [Resveratrol] + COC(=O)c1ccc([C@H]2c3[nH]c4ccccc4c3C[C@H](C(=O)OC)N2C(=O)CCl)cc1 [RSL3],0.63,0.508
O=C(O)/C=C/c1ccc(O)c(O)c1 [Caffeic Acid] + COC(=O)c1ccc([C@H]2c3[nH]c4ccccc4c3C[C@H](C(=O)OC)N2C(=O)CCl)cc1 [RSL3],0.623,0.426
O=C1c2cccc(O)c2C(=O)c2c(O)cccc21 [Antrapurol] + COC(=O)c1ccc([C@H]2c3[nH]c4ccccc4c3C[C@H](C(=O)OC)N2C(=O)CCl)cc1 [RSL3],0.583,0.537
Cc1nc(-c2nc(-c3ccc(OC(F)(F)F)cc3)no2)nn1Cc1cccc(N2CCC(S(C)(=O)=O)CC2)c1 + COC(=O)c1ccc([C@H]2c3[nH]c4ccccc4c3C[C@H](C(=O)OC)N2C(=O)CCl)cc1 [RSL3],0.417,0.559
CC(C)Cc1ccc([C@H](C)C(=O)O)cc1 [Dexibuprofen] + COC(=O)c1ccc([C@H]2c3[nH]c4ccccc4c3C[C@H](C(=O)OC)N2C(=O)CCl)cc1 [RSL3],1.03,0.606
C=C(C)[C@@H]1CCC2=CC(=O)C[C@@H](C)[C@]2(C)C1 [Nootkatone] + COC(=O)c1ccc([C@H]2c3[nH]c4ccccc4c3C[C@H](C(=O)OC)N2C(=O)CCl)cc1 [RSL3],0.509,0.613
COc1cccc(CNc2ccc(S(=O)(=O)Nc3nc4ccccc4s3)cc2)c1O + COC(=O)c1ccc([C@H]2c3[nH]c4ccccc4c3C[C@H](C(=O)OC)N2C(=O)CCl)cc1 [RSL3],0.583,0.657
CC[C@H](C)C(=O)O[C@H]1C[C@@H](C)C=C2C=C[C@H](C)[C@H](CC[C@@H]3C[C@@H](O)CC(=O)O3)[C@H]21 [Lovastatin] + COC(=O)c1ccc([C@H]2c3[nH]c4ccccc4c3C[C@H](C(=O)OC)N2C(=O)CCl)cc1 [RSL3],0.867,0.491
CC(C)[C@H](N=C(NS(=O)(=O)c1ccc(Cl)cc1)N1C[C@H](c2ccccc2)C(c2ccc(Cl)cc2)=N1)C(N)=O + COC(=O)c1ccc([C@H]2c3[nH]c4ccccc4c3C[C@H](C(=O)OC)N2C(=O)CCl)cc1 [RSL3],0.551,0.45
CN(C)CCOC(=O)COc1ccc(Cl)cc1 [Meclofenoxate hydrochloride] + COC(=O)c1ccc([C@H]2c3[nH]c4ccccc4c3C[C@H](C(=O)OC)N2C(=O)CCl)cc1 [RSL3],0.612,0.574
c1cc(-c2cnn3cc(-c4ccc(OCCN5CCCCC5)cc4)cnc23)ccn1 [Dorsomorphin dihydrochloride] + COC(=O)c1ccc([C@H]2c3[nH]c4ccccc4c3C[C@H](C(=O)OC)N2C(=O)CCl)cc1 [RSL3],0.111,0.286
CN1CC(O)C2=C/C(=N/NC(N)=O)C(=O)C=C21 (configuration not stated) [Carbazochrome] + COC(=O)c1ccc([C@H]2c3[nH]c4ccccc4c3C[C@H](C(=O)OC)N2C(=O)CCl)cc1 [RSL3],0.451,0.551
c1cc(-c2cnn3cc(-c4ccc(OCCN5CCCCC5)cc4)cnc23)ccn1 [Dorsomorphin] + COC(=O)c1ccc([C@H]2c3[nH]c4ccccc4c3C[C@H](C(=O)OC)N2C(=O)CCl)cc1 [RSL3],0.123,0.31
COc1cc(O)c2c(c1)O[C@H](c1ccc(O)cc1)CC2=O [Sakuranetin] + COC(=O)c1ccc([C@H]2c3[nH]c4ccccc4c3C[C@H](C(=O)OC)N2C(=O)CCl)cc1 [RSL3],0.362,0.645
CC1CC(OC(=O)C(O)c2ccccc2)CC(C)(C)C1 (configuration not stated) [Cyclandelate] + COC(=O)c1ccc([C@H]2c3[nH]c4ccccc4c3C[C@H](C(=O)OC)N2C(=O)CCl)cc1 [RSL3],0.808,0.638
CC(C)(O)[C@@H]1Cc2cc3ccc(=O)oc3cc2O1 [marmesin] + COC(=O)c1ccc([C@H]2c3[nH]c4ccccc4c3C[C@H](C(=O)OC)N2C(=O)CCl)cc1 [RSL3],0.412,0.59
CN(C)C(=N)NC(=N)N [Metformin hydrochloride] + COC(=O)c1ccc([C@H]2c3[nH]c4ccccc4c3C[C@H](C(=O)OC)N2C(=O)CCl)cc1 [RSL3],0.855,0.605
CN(CCOc1ccc(CC2SC(=O)NC2=O)cc1)c1ccccn1 (configuration not stated) [Rosiglitazone HCl] + COC(=O)c1ccc([C@H]2c3[nH]c4ccccc4c3C[C@H](C(=O)OC)N2C(=O)CCl)cc1 [RSL3],0.486,0.714
C[C@@H](Nc1nc(N[C@H](C)C(F)(F)F)nc(-c2cccc(Cl)n2)n1)C(F)(F)F [Vorasidenib] + COC(=O)c1ccc([C@H]2c3[nH]c4ccccc4c3C[C@H](C(=O)OC)N2C(=O)CCl)cc1 [RSL3],0.409,0.595
C[C@H]1N=C(N(C)C)N=C(N)N1 [Imeglimin hydrochloride] + COC(=O)c1ccc([C@H]2c3[nH]c4ccccc4c3C[C@H](C(=O)OC)N2C(=O)CCl)cc1 [RSL3],0.504,0.647
O=C(Nc1ccncc1)c1cc([N+](=O)[O-])ccc1Cl + COC(=O)c1ccc([C@H]2c3[nH]c4ccccc4c3C[C@H](C(=O)OC)N2C(=O)CCl)cc1 [RSL3],0.297,0.438
COC(=O)c1cc(Cl)c(O)c(S(=O)(=O)Nc2cc(-c3ccccc3)c(F)cc2F)c1 + COC(=O)c1ccc([C@H]2c3[nH]c4ccccc4c3C[C@H](C(=O)OC)N2C(=O)CCl)cc1 [RSL3],0.45,0.573
CC(C)(C)N1C(=O)C(Nc2ccc(N3CCCCC3)cc2)=C(c2ccccc2)S1(=O)=O + COC(=O)c1ccc([C@H]2c3[nH]c4ccccc4c3C[C@H](C(=O)OC)N2C(=O)CCl)cc1 [RSL3],0.686,0.69
